For 31 molecules, outcome and Potency results are on record in PubChem BioAssay (Tox21).

Several values for one entry are separate records, joined by “and”; a condition that tells them apart may be missing. Identical values can stand only once. Records with an inconclusive call do not appear. Activity calls are given as the source filed them. Unless noted, the call rests on the fitted dose curve; in most records, active means well fitted curve in the direction sought with a large enough effect in the repeat runs; inconclusive means weak or mixed curves; inactive means flat fitted curve, though single readings scatter.

Experiment [1] in a line: qHTS assay to test for compound auto fluorescence at 535 nm (green) in HEK293 cells (AID 720680).
A short description of experiment [2]: qHTS assay to test for compound auto fluorescence at 460 nm (blue) in HEK293 cell free culture (AID 720681). Put shortly:
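Blue fluorescence (Ex 405/Em 460 nm, triamterene-equivalent) was read immediately after pin transfer of compound or DMSO into medium (DMEM, 10% FBS) without cells.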

Experiment [3] can be described thus: qHTS assay to test for compound auto fluorescence at 535 nm (green) in HEK293 cell free culture (AID 720682). A digest of the protocol: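 Using fluorescein as calibrant, autofluorescence was quantified at 485/535 nm in cell-free DMEM containing 10% FBS after pintool addition of compound or vehicle.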
Background: Quantitative high-throughput screening tests each substance at several concentrations.

Experiment [4] in a line: qHTS assay to test for compound auto fluorescence at 590 nm (red) in HEK293 cell free culture (AID 720683). A digest of the protocol:
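Red-channel autofluorescence of compounds in culture medium (DMEM, 10% FBS), no cells, measured at 540/590 nm. Rose Bengal sodium is the reference fluorophore for equivalence.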

Experiment [5] can be described thus: qHTS assay to test for compound auto fluorescence at 590 nm (red) in HepG2 cell free culture (AID 720684). Put shortly:
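Plate contents were MEM with 10% FBS plus test compound or DMSO, no cells. Fluorescence was recorded with 540 nm excitation and 590 nm emission.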

Experiment [6] is described as follows: qHTS assay to test for compound auto fluorescence at 460 nm (blue) in HepG2 cell free culture (AID 720685). Put shortly:
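Compound (23 nL) or DMSO pinned into cell-free MEM with 10% FBS; blue fluorescence read at 405/460 nm excitation/emission, expressed as auto-fluorescence equivalency to triamterene.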

The nature of experiment [7]: qHTS assay to test for compound auto fluorescence at 460 nm (blue) in HepG2 cells (AID 720687). Put shortly: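 Blue-channel autofluorescence (Ex/Em 405/460 nm, triamterene-equivalent) was measured after 1 hr compound exposure at 37 C, 5% CO2. Cells were HepG2, plated overnight at 37 C in MEM plus 10% FBS.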
Experiment [8] concerns the target Glucocorticoid receptor (Homo sapiens) (UniProt P04150). Put plainly: qHTS assay to identify small molecule agonists of the glucocorticoid receptor (GR) signaling pathway (AID 720691; active means well fitted activation curve with a large enough effect in the signal ratio in the repeat runs, not every such curve was filed as active; the % refers to the signal ratio; further: potency means the concentration at half of the fitted maximal effect). Put shortly:
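GR-bla HeLa cells carrying a GRE-driven beta-lactamase reporter, exposed to compounds for 18 h at 37 C. Reporter activation read as fluorescence after 2 h with LiveBLAzer B/G FRET substrate at room temperature.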

For experiment [9] the target is unchanged. Briefly: qHTS assay to identify small molecule antagonists of the glucocorticoid receptor (GR) signaling pathway (AID 720692; active means well fitted inhibition curve with a large enough effect in the signal ratio in the repeat runs, not every such curve was filed as active; the % refers to the signal ratio; further: potency means the concentration at half of the fitted maximal effect). Put shortly: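 GR-bla HeLa cells carrying a GRE-driven beta-lactamase reporter received compound after 4 h plating, then dexamethasone (5 nM final). After 18 h at 37C, the FRET substrate was loaded for 2 h at room temperature and fluorescence read.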

Glucocorticoid receptor (Homo sapiens), sequence (P04150 whole entry, looked up): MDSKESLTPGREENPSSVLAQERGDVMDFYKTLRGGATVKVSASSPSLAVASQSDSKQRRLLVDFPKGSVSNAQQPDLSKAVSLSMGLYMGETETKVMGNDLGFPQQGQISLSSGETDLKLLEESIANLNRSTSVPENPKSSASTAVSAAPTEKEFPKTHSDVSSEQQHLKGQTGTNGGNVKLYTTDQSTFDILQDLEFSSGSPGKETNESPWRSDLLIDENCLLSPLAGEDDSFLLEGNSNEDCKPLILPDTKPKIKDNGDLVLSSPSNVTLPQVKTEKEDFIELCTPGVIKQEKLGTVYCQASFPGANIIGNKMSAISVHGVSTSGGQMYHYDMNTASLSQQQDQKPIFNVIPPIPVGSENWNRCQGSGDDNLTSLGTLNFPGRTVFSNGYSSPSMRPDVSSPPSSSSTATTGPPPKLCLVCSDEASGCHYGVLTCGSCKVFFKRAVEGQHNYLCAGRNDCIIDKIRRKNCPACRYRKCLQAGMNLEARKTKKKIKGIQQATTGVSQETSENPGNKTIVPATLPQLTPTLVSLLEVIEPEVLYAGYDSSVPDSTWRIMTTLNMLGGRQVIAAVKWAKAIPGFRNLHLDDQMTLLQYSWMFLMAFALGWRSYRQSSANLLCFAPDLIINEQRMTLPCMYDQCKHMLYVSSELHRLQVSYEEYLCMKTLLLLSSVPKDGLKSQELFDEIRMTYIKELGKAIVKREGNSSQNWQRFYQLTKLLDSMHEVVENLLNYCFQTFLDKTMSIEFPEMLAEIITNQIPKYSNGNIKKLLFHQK

Turning to `Oc1ccc(-c2ccccc2)cc1`, the result in experiment [1], in [2], in [3], in experiment [4], in experiment [5] and in experiment [6] was inactive. The outcome in experiment [7] was inactive. The Potency entry in experiment [8] was “inactive”.
For `CCN(CC)N=O`, the call in [1], in experiment [2], in experiment [3], in experiment [4], in experiment [5] and in experiment [6] was inactive. Moreover, the outcome in [7] was inactive.
As for `CC(C)(c1cc(Cl)c(O)c(Cl)c1)c1cc(Cl)c(O)c(Cl)c1`, the molecule was called inactive in [1], in [2], in experiment [3], in experiment [4], in [5] and in experiment [6]. Besides, in experiment [7], the outcome was inactive. For the same molecule, the Potency result in experiment [8] is “inactive”. Also, the Potency in experiment [9] was 12.3 µM (active) and 6.92 µM (active).
On to `Oc1cc(Cl)ccc1Oc1ccc(Cl)cc1Cl`, for which the call in experiment [1], in experiment [2], in [3], in [4], in [5] and in experiment [6] was inactive. Moreover, in experiment [7], the outcome was inactive. For the same molecule, the Potency result in experiment [8] is “inactive”.
In the case of `COc1ccc(C=O)cc1`, the outcome in [1], in [2], in experiment [3], in experiment [4], in experiment [5] and in experiment [6] was inactive. Besides, the molecule was called inactive in experiment [7]. Further, the Potency result in experiment [8] and in experiment [9] was “inactive” throughout.
With `CCN(CC)C(=O)/C(Cl)=C(\C)OP(=O)(OC)OC`, the outcome in [1], in [2], in experiment [3], in experiment [4], in experiment [5] and in [6] was inactive. Moreover, the molecule was called inactive in experiment [7]. In addition, the Potency result in experiment [8] and in [9] was “inactive” each time.
With `Cc1cccc(N)c1N`, the outcome in experiment [1], in experiment [2], in experiment [3], in experiment [4], in [5] and in [6] was inactive. The result in experiment [7] was inactive. For the same molecule, the Potency result in experiment [8] and in [9] was “inactive” throughout.
As for `CC(C)C(=O)OCC(C)(C)C(OC(=O)C(C)C)C(C)C` (configuration not stated), the result in experiment [1], in experiment [2], in [3], in experiment [4], in experiment [5] and in [6] was inactive. The result in experiment [7] was inactive. The Potency entry in [8] and in [9] was “inactive” throughout.
In the case of `CN(C)c1ccc(C(=O)c2ccc(N(C)C)cc2)cc1`, the molecule was classed as inactive in experiment [1], in experiment [3], in experiment [4] and in experiment [5]. Also, the Potency entry in experiment [8] was “inactive”.
Take `OCC(O)CO`: the Potency result in [8] and in experiment [9] was “inactive” in each case.
Take `O=S(=O)(Oc1ccc(Cl)cc1)c1ccc(Cl)cc1`: the molecule was classed as inactive in experiment [1], in experiment [2], in experiment [3], in [4], in experiment [5] and in experiment [6]. For the same molecule, the molecule was called inactive in [7]. In addition, the Potency result in experiment [8] is “inactive”.
In the case of `c1nc[nH]n1`, the call in [1], in experiment [2], in [3], in [4], in experiment [5] and in experiment [6] was inactive. Moreover, the molecule was classed as inactive in experiment [7]. Further, the Potency result in experiment [8] and in [9] was “inactive” in each case.
In the case of `CCCCC(CC)COC(=O)Cl` (configuration not stated), the call in [1], in experiment [2], in [3], in experiment [4], in experiment [5] and in experiment [6] was inactive. Besides, the result in experiment [7] was inactive. For the same molecule, the Potency result in experiment [8] and in [9] was “inactive” in each case.
For `CCCCNC(=O)n1c(NC(=O)OC)nc2ccccc21`, the call in experiment [1], in [2], in experiment [3], in experiment [4], in [5] and in [6] was inactive. The molecule was called inactive in [7]. Also, the Potency result in [8] and in experiment [9] was “inactive” throughout.
As for `C=CCc1ccc(OC)cc1`, the molecule was classed as inactive in [1], in experiment [2], in experiment [3], in [4], in [5] and in experiment [6]. The call in experiment [7] was inactive.
For `CCCCCCCCC(=O)NCc1ccc(O)c(OC)c1`, the call in experiment [1], in experiment [2], in experiment [3], in [4], in experiment [5] and in experiment [6] was inactive. Besides, in experiment [7], the result was inactive. Besides, the Potency in experiment [8] is 30.1 µM (active).
As to `c1cc(OCC2CO2)ccc1Cc1ccc(OCC2CO2)cc1` (configuration not stated), the result in [1], in [2], in [3], in experiment [4], in experiment [5] and in experiment [6] was inactive. In experiment [7], the call was inactive. In experiment [8], the Potency entry was “inactive”.
In the case of `CCOCN(C(=O)CCl)c1c(C)cccc1CC`, the result in [1], in [2], in experiment [3], in experiment [4], in experiment [5] and in experiment [6] was inactive. In experiment [7], the molecule was classed as inactive. The Potency result in experiment [8] is “inactive”.
In the case of `O=[N+]([O-])c1c(Cl)c(Cl)c(Cl)c(Cl)c1Cl`, the molecule was called inactive in [1], in experiment [2], in experiment [3], in [4], in experiment [5] and in [6]. The outcome in experiment [7] was inactive. In experiment [8], the Potency result is “inactive”. Moreover, the Potency in experiment [9] was 30.9 µM (active).
`O=c1oc2ccccc2c(O)c1C(CC(O)c1ccc(-c2ccc(Br)cc2)cc1)c1ccccc1` (configuration not stated): the molecule was called inactive in experiment [1], in experiment [2], in experiment [3], in [4], in [5] and in experiment [6]. Besides, the outcome in experiment [7] was inactive.
Consider `Nn1cnnc1`, for which the call in experiment [1], in experiment [2], in experiment [3], in experiment [4], in [5] and in experiment [6] was inactive. Moreover, in [7], the molecule was classed as inactive. For the same molecule, the Potency entry in experiment [8] and in [9] was “inactive” each time.
With `C=CCc1ccc2c(c1)OCO2`, the molecule was classed as inactive in experiment [1], in experiment [2], in experiment [3], in experiment [4], in [5] and in experiment [6]. For the same molecule, in experiment [7], the call was inactive.
Turning to `CCC(C)c1ccc(O)cc1` (configuration not stated), the molecule was called inactive in experiment [1], in experiment [2], in experiment [3], in experiment [4], in experiment [5] and in [6]. The result in experiment [7] was inactive. Further, the Potency entry in experiment [8] and in [9] was “inactive” in each case.
Consider `CCC(C)(c1ccc(O)cc1)c1ccc(O)cc1`, for which the call in [1], in experiment [2], in [3], in [4], in [5] and in experiment [6] was inactive. Besides, the molecule was called inactive in [7].
On to `Cc1ccc2c(c1N)C(=O)c1ccccc1C2=O`, for which the molecule was classed as inactive in experiment [1], in experiment [2], in experiment [3], in experiment [4], in experiment [5] and in experiment [6]. In addition, in experiment [7], the result was inactive. Besides, the Potency result in [8] is “inactive”.
`Cc1ccc(OP(=O)(Oc2ccc(C)cc2)Oc2ccc(C)cc2)cc1`: the molecule was classed as inactive in [1], in [2], in experiment [3], in experiment [4], in experiment [5] and in experiment [6]. The result in experiment [7] was inactive. For the same molecule, the Potency entry in experiment [8] and in experiment [9] was “inactive” throughout.
Take `O=Cc1ccco1`: the call in [1], in experiment [2], in experiment [3], in [4], in experiment [5] and in [6] was inactive. Moreover, the molecule was called inactive in experiment [7].
Take `O=C(O)CC[N+](=O)[O-]`: the molecule was called inactive in [1], in experiment [2], in experiment [3], in experiment [4], in experiment [5] and in [6]. For the same molecule, the molecule was called inactive in experiment [7]. Moreover, the Potency entry in [8] and in experiment [9] was “inactive” throughout.
Turning to `CC(C)=CC1C(C(=O)OCc2coc(Cc3ccccc3)c2)C1(C)C` (configuration not stated), the molecule was classed as inactive in [1], in experiment [2], in [3], in experiment [4], in experiment [5] and in [6]. For the same molecule, the outcome in experiment [7] was inactive. Also, in experiment [8], the Potency entry was “inactive”. The Potency in experiment [9] was 21.8 µM (active).
Regarding `O=C(Nc1ccc(Br)cc1)c1cc(Br)cc(Br)c1O`, the outcome in [1], in experiment [2], in experiment [3], in [4], in [5] and in experiment [6] was inactive. In addition, the outcome in experiment [7] was inactive. Further, in experiment [8], the Potency result was “inactive”.
As for `C=C(C)[C@H]1Cc2c(ccc3c2O[C@@H]2COc4cc(OC)c(OC)cc4[C@@H]2C3=O)O1`, the molecule was classed as inactive in experiment [1], in experiment [2], in experiment [3], in experiment [4], in experiment [5] and in experiment [6]. Also, the molecule was classed as inactive in [7]. In experiment [8], the Potency entry was “inactive”.
